# This is a sample that favours compounds with a hit; in the whole collection about 2.3% have one here.
# CHO-K1 Ca PAM – nonselective calcium activators in parental CHO-K1 cells, primary screen, counter-screen for M1 PAM project, cell-based, Fluo-8 calcium fluorescence, full deck, 1536-well; hit rate 0.02% among 360,000; ATP EC20; 0% at ATP EC20, 100% at ATP max; activation, % at 3 µM;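 active = activation above the run cutoff, the mean activation of all test compounds plus 3 SD, cut at about 40% in these data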;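 also: peak over basal fluorescence ratio in a 140 s read after ATP addition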
# CHRM1 PAM – human M1 muscarinic receptor positive allosteric modulators, primary screen, CHO-K1 cells, Fluo-8 calcium fluorescence, 1536-well. Muscarinic acetylcholine receptor M1 (Homo sapiens), P11229. CHO-K1 hM1, ACh EC20; 0% = ACh EC20, 100% = maximal ACh. activation, % at 3 µM. hit rate 0.088% among 360,000. AID 588819, 2011; in the data active = activation above about 19%, passing the limit was not always enough
# Target sequence (P11229 whole entry, looked up): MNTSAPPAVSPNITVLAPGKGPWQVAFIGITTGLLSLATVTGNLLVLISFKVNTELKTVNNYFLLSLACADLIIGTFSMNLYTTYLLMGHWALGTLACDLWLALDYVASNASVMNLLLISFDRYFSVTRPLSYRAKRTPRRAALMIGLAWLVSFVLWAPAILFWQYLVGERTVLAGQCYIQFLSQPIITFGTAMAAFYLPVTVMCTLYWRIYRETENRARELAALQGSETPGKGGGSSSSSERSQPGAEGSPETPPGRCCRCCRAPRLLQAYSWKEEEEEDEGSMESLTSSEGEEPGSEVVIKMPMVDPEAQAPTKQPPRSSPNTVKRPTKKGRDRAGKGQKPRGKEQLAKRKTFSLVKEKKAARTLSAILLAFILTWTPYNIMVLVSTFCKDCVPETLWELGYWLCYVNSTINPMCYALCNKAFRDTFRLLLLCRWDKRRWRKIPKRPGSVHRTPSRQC
# CHO-K1 Ca ag – counter-screen for M1 agonists: effect in parental CHO-K1 cells | hit rate 0.48% among 360,000 | Fluo-8 calcium fluorescence; scaled to maximal ATP response, vehicle zero | activation, % at 3 µM | AID 602248, 2012; in the data active = activation above about 15%;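 also: untransfected CHO-K1 host cells lacking M1 receptor as counterscreen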
# CHRM1 agonist – human M1 muscarinic receptor agonists, primary screen, Fluo-8 calcium fluorescence, CHO-K1 cells, HTS; CHO-K1 hM1, agonist mode; 0% DMSO, 100% acetylcholine EC100; activation, % at 3 µM; hit rate 0.33% among 360,000;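 active = activation above the run's mean compound activation plus 3 SD, cut at about 16% in these data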;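 also: peak over basal fluorescence ratio within a 140 s kinetic read after compound addition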
# CHRM1 antagonist – human M1 muscarinic receptor antagonists, primary screen, CHO-K1 cells, Fluo-8 calcium fluorescence, 1536-well; hit rate 1.3% among 360,000; CHO-K1 hM1, ACh EC80 antagonist; Muscarinic acetylcholine receptor M1 (Homo sapiens), P11229; inhibition, % at 3 µM; AID 588852, 2011;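 active = percent inhibition above its own plate's cutoff, namely the mean of that plate's compound wells plus 3 SD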;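 also: peak over basal fluorescence ratio during 140 s after agonist addition; 0% = ACh EC80 plus DMSO and 100% = DMSO alone without agonist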
# CHO-K1 Ca antag – counter-screen for M1 antagonists: effect in parental CHO-K1 cells | hit rate 0.6% among 360,000 | ATP-induced calcium, Fluo-8 fluorescence | inhibition, % at 3 µM;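 active = inhibition above a per-plate cutoff, the plate's mean sample inhibition plus 3 SD, cut at about 24% in these data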;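 also: 0% = DMSO plus EC80 ATP and 100% = DMSO alone without ATP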
# An asterisk follows results filed as active; x = no result shown.
SMILES,CHO-K1 Ca PAM,CHRM1 PAM,CHO-K1 Ca ag,CHRM1 agonist,CHRM1 antagonist,CHO-K1 Ca antag
CC(C)(C)OC(=O)NCCc1nnc(SCC(=O)Nc2ccc(Br)cc2)o1,-1,1,29*,5,2,3
CC1CCN(c2c(NCC3CCC(C(=O)N4CCCCC4)CC3)c(=O)c2=O)CC1 (stereo unspecified),-7,-8,0,-2,21,28*
COc1ccc(CCNc2ncnc3[nH]ncc23)cc1OC,19,-10,4,3,-16,-7
CC1CN(S(=O)(=O)c2cccc(C(=O)NCC(c3cccs3)N3CCOCC3)c2)CC(C)O1 (stereo unspecified),1,11,0,-6,-6,-5
COc1ccccc1NC(=O)CN1C(=O)NC2(CCCc3ccccc32)C1=O (stereo unspecified),-16,14,1,5,3,3
CCOc1ccc(Br)cc1/C(C)=N\NC1=NCCN1,0,-17,3,11,63*,15
O=C(Cc1ccc(Br)cc1)Nc1ncc([N+](=O)[O-])s1,-31,-12,16*,8,35,24*
O=S(=O)(/N=C(/Nc1cccc2ccccc12)c1ccc(F)cc1)c1ccccc1,-2,-7,0,-4,8,-4
CC1NC(=O)c2cc3ccccc3cc2-n2c1nc1cc(Cl)ccc1c2=O (stereo unspecified),9,12,0,-2,-18,-3
COc1ccc(NC(=O)c2cccc(N3C(=O)C4C5CCC(C5)C4C3=O)c2)cc1 (stereo unspecified),-9,-12,9,1,23,0
Cc1sc2ncnc(N3CCN(S(=O)(=O)c4ccc(C(C)(C)C)cc4)CC3)c2c1C,-1,9,0,1,-3,-7
CCOc1ccc(NS(=O)(=O)c2ccc(C(=O)NCC(c3ccc(OC)cc3)N3CCOCC3)cc2)cc1 (stereo unspecified),11,7,12,6,-1,-3
CCCN(CCC)CCCNC(=O)c1ccc2c(c1)N(CC)C(=O)c1ccccc1S2=O (stereo unspecified),12,-16,0,-6,44*,6
COc1ccc(-n2c(-c3ccc(Br)cc3)c[n+]3c2CCc2ccccc2-3)cc1,20,-28,0,-10,44*,0
CN(c1ccc(-c2csc(NC(=O)CCCc3nc4ccccc4c(=O)[nH]3)n2)cc1)S(C)(=O)=O,7,5,0,-6,-3,-9
Cc1ccccc1OCCc1c(C)[nH]c(=S)[nH]c1=O,1,-1,0,-2,1,1
CCOC(=O)C1(CCOc2ccccc2)CCN(Cc2ccncc2)CC1,1,-8,2,-13,8,18
Fc1ccc(C2N(c3ccccc3)C(=S)N3CCCN23)cc1 (stereo unspecified),-19,-20,0,-8,25,10
CCOC(=O)c1c(-c2ccccc2)csc1NC(=O)c1ccc(S(=O)(=O)N2CC(C)OC(C)C2)cc1 (stereo unspecified),12,-1,0,-3,-4,-4
CN(C)C=Nc1c(Br)cc(Br)c2nonc12,4,-19,18*,45*,14,17
O=C(O)CCCn1cc(NC(=O)c2c(F)cccc2F)cn1,-4,-1,16*,-6,5,15
Cc1cccc(C)c1NC(=O)C(=O)NCCc1c[nH]c2ccccc12,18,7,8,17*,-32,-15
CCC(=O)N1CCc2cc(S(=O)(=O)CCC(=O)Nc3ccc(F)c(F)c3)ccc21,-8,-4,0,-2,11,35*
CCN(CC)CCNC(=O)c1ccc(NC(=O)c2ccc(S(=O)(=O)N(C)c3ccccc3OC)cc2)cc1,-5,-21,1,-8,41*,-11
CC(C)c1ccc(NC(=S)NNC(=O)c2cccs2)cc1,13,-4,4,-4,4,-18
O=C(Cc1ccccc1)NC(NC(=O)Cc1ccccc1)c1cccc([N+](=O)[O-])c1,11,9,0,-5,-6,-5

# Assay outcomes deposited in PubChem by The Scripps Research Institute Molecular Screening Center.
